Assay results taken from paper PMC4081100, “A DNA-binding-site landscape and regulatory network analysis for NAC transcription factors in Arabidopsis thaliana”.

Legend:
Assay in all cases: universal protein binding microarray (PBM); transcription factors of Arabidopsis thaliana; high values mean tight binding
Conditions in all cases: protein: recombinant; tags: GST; chain copies: 2; dsDNA, one strand shown
GST-ANAC092(1-176) = target: T1, GST-ANAC092(1-176) (Arabidopsis thaliana, UniProt Q9FKA0 1-176)
T1 sequence: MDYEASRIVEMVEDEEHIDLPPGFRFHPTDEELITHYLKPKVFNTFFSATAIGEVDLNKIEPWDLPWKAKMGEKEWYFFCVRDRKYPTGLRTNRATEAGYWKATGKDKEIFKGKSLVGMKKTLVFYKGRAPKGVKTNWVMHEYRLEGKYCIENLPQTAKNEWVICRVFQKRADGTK
Summary of the method: (§1)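 Protein amounts were determined by A280 or anti-GST western blot after glutathione–Sepharose 4B purification of GST-tagged proteins induced in cells, with zinc acetate included for zinc-finger proteins. Duplicate runs at 200 to 500 nM final were done on custom all-10-mer Agilent 4 × 180K arrays made double-stranded by primer extension. The normalised enrichment score (E-score) over gapped and ungapped 8-mers is the measure of binding.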

GST-NTL6(1-168) = GST-NTL6(1-168) (Arabidopsis thaliana, UniProt Q9SCK6 1-168)
Summary of the method: as §1

GST-ANAC055(1-171) = target: T2, GST-ANAC055(1-171) (Arabidopsis thaliana, UniProt Q9LDY8 1-171)
T2 sequence: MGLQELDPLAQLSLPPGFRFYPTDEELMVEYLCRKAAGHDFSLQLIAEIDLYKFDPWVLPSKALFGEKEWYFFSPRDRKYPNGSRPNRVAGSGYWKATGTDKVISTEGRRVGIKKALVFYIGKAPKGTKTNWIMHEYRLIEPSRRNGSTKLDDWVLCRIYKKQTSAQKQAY
Summary of the method: as §1

[1] = target: T3, GST-ANAC092(1-285) full length (Arabidopsis thaliana, UniProt Q9FKA0 1-285)
T3 sequence: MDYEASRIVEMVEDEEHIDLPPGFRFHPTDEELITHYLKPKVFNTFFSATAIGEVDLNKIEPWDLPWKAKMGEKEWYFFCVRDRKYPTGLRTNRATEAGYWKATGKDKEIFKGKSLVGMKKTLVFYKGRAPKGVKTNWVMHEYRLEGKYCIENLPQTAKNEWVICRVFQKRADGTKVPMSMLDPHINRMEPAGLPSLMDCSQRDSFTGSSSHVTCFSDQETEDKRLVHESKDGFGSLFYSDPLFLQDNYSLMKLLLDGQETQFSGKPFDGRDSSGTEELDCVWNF
Summary of the method: as §1

GST-NST2(1-184) = target: T4, GST-NST2(1-184) (Arabidopsis thaliana, UniProt Q9M274 1-184)
T4 sequence: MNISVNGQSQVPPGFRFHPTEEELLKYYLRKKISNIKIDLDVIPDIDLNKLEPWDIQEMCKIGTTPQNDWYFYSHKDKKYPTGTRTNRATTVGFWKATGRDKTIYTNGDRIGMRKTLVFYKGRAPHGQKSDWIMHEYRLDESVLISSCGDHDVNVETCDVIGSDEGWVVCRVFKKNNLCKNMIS
Summary of the method: as §1

GST-NTL8 NAC domain = target: T5, GST-NTL8 NAC domain (Arabidopsis thaliana, UniProt Q9XIN7 14-156)
T5 sequence: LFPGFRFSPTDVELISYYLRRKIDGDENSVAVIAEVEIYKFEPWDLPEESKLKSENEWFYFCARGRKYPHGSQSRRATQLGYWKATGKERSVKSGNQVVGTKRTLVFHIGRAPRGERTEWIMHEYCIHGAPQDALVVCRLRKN
Summary of the method: as §1

GST-SND1(1-203) = target: T6, GST-SND1(1-203) (Arabidopsis thaliana, UniProt Q9LPI7 1-203)
T6 sequence: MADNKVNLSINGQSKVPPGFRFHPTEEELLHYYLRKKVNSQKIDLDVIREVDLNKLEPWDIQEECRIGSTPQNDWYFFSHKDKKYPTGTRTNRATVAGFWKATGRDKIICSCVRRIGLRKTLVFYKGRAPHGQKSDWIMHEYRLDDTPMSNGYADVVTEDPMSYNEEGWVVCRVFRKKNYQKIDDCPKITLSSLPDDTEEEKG
Summary of the method: as §1

GST-VND3 NAC domain = target: T7, GST-VND3 NAC domain (Arabidopsis thaliana, UniProt Q9FH59 12-162)
T7 sequence: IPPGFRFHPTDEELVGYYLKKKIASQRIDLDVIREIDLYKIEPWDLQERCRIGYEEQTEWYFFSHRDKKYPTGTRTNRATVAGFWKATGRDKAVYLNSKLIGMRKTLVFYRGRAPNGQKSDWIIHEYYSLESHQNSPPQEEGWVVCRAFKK
Summary of the method: as §1

GST-VND7 NAC domain = target: T8, GST-VND7 NAC domain (Arabidopsis thaliana, UniProt Q9C8W9 9-158)
T8 sequence: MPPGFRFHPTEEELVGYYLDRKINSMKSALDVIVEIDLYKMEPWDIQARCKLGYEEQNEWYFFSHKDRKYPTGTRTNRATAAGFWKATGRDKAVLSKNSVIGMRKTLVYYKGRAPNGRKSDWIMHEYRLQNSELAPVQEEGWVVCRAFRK
Summary of the method: as §1

GST-ANAC019 NAC domain = target: T9, GST-ANAC019 NAC domain (Arabidopsis thaliana, UniProt Q9C932 14-162)
T9 sequence: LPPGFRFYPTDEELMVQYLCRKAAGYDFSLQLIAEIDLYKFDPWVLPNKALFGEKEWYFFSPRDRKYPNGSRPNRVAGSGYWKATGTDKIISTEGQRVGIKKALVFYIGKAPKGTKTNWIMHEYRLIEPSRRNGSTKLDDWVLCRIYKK
Summary of the method: as §1

GST-ATAF1 NAC domain = target: T10, GST-ATAF1 NAC domain (Arabidopsis thaliana, UniProt Q39013 7-158)
T10 sequence: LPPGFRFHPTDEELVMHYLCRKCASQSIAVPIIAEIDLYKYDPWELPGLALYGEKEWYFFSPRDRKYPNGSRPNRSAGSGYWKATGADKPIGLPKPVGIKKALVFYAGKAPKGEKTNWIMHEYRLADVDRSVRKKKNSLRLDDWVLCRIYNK
Summary of the method: as §1

GST-NAP(1-166) = target: T11, GST-NAP(1-166) (Arabidopsis thaliana, UniProt O49255 1-166)
T11 sequence: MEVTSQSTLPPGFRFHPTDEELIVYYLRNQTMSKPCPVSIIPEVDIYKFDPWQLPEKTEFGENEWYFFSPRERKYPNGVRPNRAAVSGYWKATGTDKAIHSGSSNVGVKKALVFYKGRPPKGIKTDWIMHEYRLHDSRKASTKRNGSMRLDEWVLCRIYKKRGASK
Summary of the method: as §1

GST-NTL6(1-168), sequence (Q9SCK6 1-168): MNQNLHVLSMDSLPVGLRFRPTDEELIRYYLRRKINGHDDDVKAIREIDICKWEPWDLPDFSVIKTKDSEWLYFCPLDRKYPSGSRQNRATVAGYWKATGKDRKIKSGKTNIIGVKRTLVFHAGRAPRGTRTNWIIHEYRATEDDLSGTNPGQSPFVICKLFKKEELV

Sequence | binding signal (GST-ANAC092(1-176)) [E-score] | binding signal (GST-NTL6(1-168)) [E-score] | binding signal (GST-ANAC055(1-171)) [E-score] | binding signal [1] [E-score] | binding signal (GST-NST2(1-184)) [E-score] | binding signal (GST-NTL8 NAC domain) [E-score] | binding signal (GST-SND1(1-203)) [E-score] | binding signal (GST-VND3 NAC domain) [E-score] | binding signal (GST-VND7 NAC domain) [E-score] | binding signal (GST-ANAC019 NAC domain) [E-score] | binding signal (GST-ATAF1 NAC domain) [E-score] | binding signal (GST-NAP(1-166)) [E-score]
AAAGCAAC | 0.268 | 0.0839 | 0.0548 | 0.373 | 0.277 | 0.0929 | 0.401 | 0.0501 | 0.145 | – | – | –
ATGCGTGC | 0.429 | – | 0.217 | 0.452 | 0.221 | – | 0.292 | 0.191 | 0.138 | 0.276 | 0.21 | 0.273
TAAAGCAA | 0.138 | 0.134 | – | 0.293 | 0.262 | 0.15 | 0.42 | 0.135 | 0.228 | – | – | –
CACACGTC | 0.33 | – | 0.221 | 0.405 | 0.079 | – | 0.157 | 0.199 | 0.176 | 0.214 | 0.248 | 0.172
ATGTCGTG | 0.267 | – | 0.371 | 0.336 | 0.0589 | – | 0.118 | 0.362 | 0.37 | 0.419 | 0.289 | 0.2
TCACGGCA | 0.398 | – | 0.438 | 0.429 | 0.177 | – | 0.16 | 0.45 | 0.456 | 0.473 | 0.385 | 0.344
ATACGGCA | 0.419 | – | 0.353 | 0.433 | 0.0642 | – | 0.228 | 0.414 | 0.44 | 0.361 | 0.365 | 0.411
ACGGCACG | 0.34 | – | 0.34 | 0.404 | 0.133 | – | 0.0651 | 0.217 | 0.233 | 0.291 | 0.286 | 0.324
GATGCGTA | 0.368 | – | 0.227 | 0.416 | 0.185 | – | 0.415 | 0.267 | 0.186 | 0.216 | 0.239 | 0.182
GCACGGCA | 0.449 | – | 0.448 | 0.461 | 0.164 | – | 0.107 | 0.408 | 0.461 | 0.472 | 0.361 | 0.41
ACGCAATC | 0.48 | – | 0.343 | 0.485 | 0.384 | – | 0.474 | 0.355 | 0.38 | 0.285 | 0.298 | 0.386
ACGCATCC | 0.388 | – | 0.194 | 0.431 | 0.173 | – | 0.397 | 0.16 | 0.231 | 0.216 | 0.195 | 0.256
GCACGCAA | 0.492 | – | 0.396 | 0.493 | 0.405 | – | 0.456 | 0.438 | 0.431 | 0.458 | 0.277 | 0.423
CACGCATC | 0.396 | – | 0.291 | 0.44 | 0.125 | – | 0.296 | 0.239 | 0.232 | 0.334 | 0.235 | 0.309
ATACACGC | 0.39 | – | 0.185 | 0.423 | 0.167 | – | 0.0978 | 0.167 | 0.0693 | 0.19 | 0.21 | 0.256
GCGTGTTA | 0.415 | – | 0.174 | 0.432 | 0.178 | – | 0.199 | 0.212 | 0.113 | 0.214 | 0.141 | 0.227
AAGCGTGT | 0.421 | – | 0.167 | 0.44 | 0.192 | – | 0.186 | 0.126 | 0.213 | 0.242 | 0.207 | 0.133
ACGGCAAC | 0.401 | – | 0.375 | 0.42 | 0.264 | – | 0.246 | 0.326 | 0.331 | 0.386 | 0.288 | 0.264
ACACGCCA | 0.487 | – | 0.298 | 0.492 | 0.313 | – | 0.379 | 0.22 | 0.257 | 0.382 | 0.227 | 0.294
ATTTCGTG | 0.389 | – | 0.22 | 0.422 | 0.136 | – | 0.109 | 0.191 | 0.157 | 0.174 | 0.154 | 0.133
GCGTGTGA | 0.374 | – | 0.23 | 0.419 | 0.189 | – | 0.17 | 0.14 | 0.0819 | 0.191 | 0.226 | 0.145
CGCACGCA | 0.401 | – | 0.241 | 0.42 | 0.213 | – | 0.229 | 0.213 | 0.232 | 0.291 | 0.0589 | 0.291
ACGTTAGC | 0.377 | – | 0.0938 | 0.406 | 0.166 | – | 0.343 | 0.183 | 0.128 | 0.144 | 0.213 | 0.0584
TGCGTGAA | 0.325 | – | 0.258 | 0.414 | 0.198 | – | 0.338 | 0.281 | 0.263 | 0.327 | 0.234 | 0.189
ACGCCAAC | 0.404 | – | 0.175 | 0.436 | 0.227 | – | 0.379 | 0.0688 | 0.118 | 0.116 | 0.159 | 0.0544
ACGTACGC | 0.212 | – | 0.16 | 0.402 | 0.193 | – | 0.253 | 0.252 | 0.209 | 0.202 | 0.26 | 0.274
CTACACGC | 0.361 | – | 0.0947 | 0.425 | 0.235 | – | 0.307 | 0.147 | 0.0812 | 0.11 | 0.186 | 0.192
GCCGTGTA | 0.341 | – | 0.345 | 0.402 | 0.0515 | – | 0.0913 | 0.347 | 0.351 | 0.44 | 0.314 | 0.235
CACGGCAG | 0.39 | – | 0.403 | 0.426 | 0.0722 | – | 0.11 | 0.412 | 0.384 | 0.457 | 0.307 | 0.227
TACACGTA | 0.382 | – | 0.361 | 0.411 | 0.198 | – | 0.251 | 0.375 | 0.406 | 0.286 | 0.322 | 0.386
